# Assay results: PubChem BioAssay AID720488 (Milwaukee Institute for Drug Discovery, 2013)
# The campaign covered roughly 16,000 compounds. About 960 (6%) were called active. The entries come from a sample that favours actives as a whole. Values without a mark were called inactive.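 The calls were made as follows: active = compound fluorescence over control fluorescence at most 0.8, a quencher, or at least a set upper limit, an enhancer; inactive = ratio between 0.8 and the set upper limit.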
# Assay: fluorescence interference in NS3h DNA assay – biochemical, ChemBridge library, Cy5 readout, artefact control for HCV NS3 helicase inhibitor project (AID 720488)
# Details: Cy5-dT15 DNA with NS3h, at 100 µM, actives lie on both sides, signal over control mean, under 1 quenches
row,Structure (SMILES),fluorescence interference ratio
1,CP(=O)(c1ccc(C(N)=O)cc1)c1ccc(C(N)=O)cc1,1.06
2,COc1ccc(C(=O)/C=C/Nc2ccc(S(=O)(=O)N=C(N)N)cc2)cc1OC,0.963
3,Cn1cnc2c1c(=O)n(Cc1ccc(F)cc1)c(=O)n2C,1.12
4,O=C(Nc1ccc(Oc2ccccc2)cc1)c1ccco1,0.978
5,COc1ccc(C(=O)Nc2ccccc2)cc1NC(=O)C(C)Oc1ccccc1 (stereo not given),0.898
6,COc1cc(C=C2C(=O)NC(=O)NC2=O)ccc1OCCOc1ccc([N+](=O)[O-])cc1,0.699 (active)
7,O=C(Nc1ccc2oc(-c3cccc(Cl)c3Cl)nc2c1)c1ccccc1[N+](=O)[O-],1.11
8,Cc1ccc(NC(=O)c2ccc(NC(=O)c3ccc(Cl)cc3Cl)cc2)cc1,0.959
9,N#Cc1c(SCC(=O)c2ccc(Cl)cc2)nc2c(c1-c1ccco1)CCCC2,0.953
10,COc1ccc(Br)cc1C(=O)Nc1ccc(F)c([N+](=O)[O-])c1,0.959
11,O=C(/C=C/c1ccccc1)NC(=S)Nc1ccc([N+](=O)[O-])cc1,1.02
12,O=C(Nc1cc([N+](=O)[O-])ccc1O)c1ccc(C(=O)Nc2cc([N+](=O)[O-])ccc2O)cc1,1.24 (active)
13,O=C(/C=C\c1ccccc1)Nc1ccc(Br)cn1,0.948
14,CCOc1ccccc1NC(=O)Cc1ccccc1,1.03
15,CCC(=O)NC(N)=Nc1nc(C)c2cc(C)cc(C)c2n1,1.11
16,Cc1cc(C(N)=O)c(-c2ccccc2)o1,1.04
17,CSc1ccc(C=Nc2ccc(C#N)cc2)cc1,1.07
18,Cc1ccc(S(=O)(=O)N2CCN(Cc3ccc(F)cc3)CC2)cc1,0.977
19,O=[N+]([O-])c1cccc(S(=O)(=O)NCc2ccccn2)c1,1.05
20,COC(=O)c1cc(NC(=O)COc2ccc([N+](=O)[O-])cc2)cc(C(=O)OC)c1,1.05
21,O=C1/C(=C\c2cccc(C(F)(F)F)c2)SC(=S)N1c1ccccc1,1.08
22,O=C(Nc1nc2ccccc2s1)c1ccc2c(c1)OCO2,0.992
23,COC(=O)c1ccccc1NC(=O)c1cncc(Br)c1,0.974
24,COc1ccc2occ(C(=O)c3ccc(N=C(C)N(C)C)cc3)c2c1,1.07

row,Structure (SMILES),fluorescence interference ratio
1,CCOC(=O)C(C#N)C(=S)Nc1ccccc1 (stereo not given),1.02
2,O=C(NC(=S)Nc1ccc(-c2nc3cc(Cl)ccc3o2)cc1)c1ccco1,2.04 (active)
3,O=C(Nc1ccc(Cl)cc1C(O)c1ccccc1)c1cnn2c1NC(c1ccccc1)CC2C(F)(F)F (stereo not given),0.956
4,CS(=O)(=O)N(CC(=O)Nc1ccc(I)cc1)c1cccc(Cl)c1,0.92
5,S=C(Nc1ccccc1)Nc1ccccc1NC(=S)Nc1ccccc1,1.03
6,CCOC(=O)c1[nH]c(=O)[nH]c1CSc1nccn1C,1.03
7,C=CCOc1ccccc1C=C1C(=O)NC(=O)NC1=O,0.999
8,Cc1cc(Br)cc(C)c1NC(=O)c1cc2ccccc2o1,0.937
9,O=c1oc2cc(OC/C=C/c3ccccc3)ccc2c2ccccc12,1.11
10,CS(=O)(=O)N1CCN(C(=O)Cc2ccccc2)CC1,0.765 (active)
11,NC(=NS(=O)(=O)c1ccccc1)c1ccc(Cl)cc1,1.06
12,CN(C(=O)COc1ccc2ccccc2c1)c1ccccc1,1.02
13,COc1ccc(N(CC(=O)Nc2ccc(C(C)C)cc2)S(=O)(=O)c2ccc(C)cc2)c(OC)c1,1.04
14,COc1ccc2c(c1)-c1c(ssc1=S)C(C)(C)N2C(=O)COc1ccccc1,0.931
15,COc1ccc(C(=O)Nc2ncc([N+](=O)[O-])s2)cc1OC,0.92
16,CNC(=O)C1CC(=O)N(c2ccc(F)cc2)C1 (stereo not given),1.11
17,Cc1ccc(OCC(=O)Nc2cc([N+](=O)[O-])ccc2Cl)cc1,1.03
18,CC1CCN(c2ccc([N+](=O)[O-])c(SCCO)c2)CC1,0.613 (active)
19,CSc1ccccc1NC(=O)CSc1nc2ccccc2o1,0.737 (active)
20,O=C(NC(NC(=O)C(c1ccccc1)c1ccccc1)c1ccc(F)cc1)C(c1ccccc1)c1ccccc1,1.07
21,COc1ccc(Cl)cc1C(=O)N1CCN(c2cccc(Cl)c2)CC1,0.934
22,CCN1C(=O)/C(=C\c2cn(Cc3ccc(F)cc3)c3ccccc23)SC1=S,1.07
23,O=[N+]([O-])c1ccc(N2CCN(S(=O)(=O)c3ccccc3)CC2)cc1N1CCOCC1,1.11
24,CC(C)COc1ccc(C(=O)Nc2cc([N+](=O)[O-])ccc2Cl)cc1,0.656 (active)

row,Structure (SMILES),fluorescence interference ratio
1,Cc1ccc(N2C(=O)C3C4c5ccccc5C(C)(c5ccccc54)C3C2=O)cc1 (stereo not given),0.929
2,CCOC(=O)c1ccc(NC(=O)c2ccccc2OC)cc1,0.661 (active)
3,CCOC(=O)NCc1ccc(N(C)C)cc1,0.963
4,COc1ccccc1NC(=O)c1cc(Nc2ccccc2)nc2ccccc12,1.05
5,COc1ccc(S(=O)(=O)N(CCc2ccccc2)CC(=O)Nc2ccccc2F)cc1,1
6,Cc1ccc(OCC(=O)NC(C)C)cc1,1.11
7,COc1cc(C(=O)N2CCC(Cc3ccccc3)CC2)c([N+](=O)[O-])cc1OC,0.65 (active)
8,COc1ccc(C(=O)COc2cc3c(C(=O)OC(C)C)c(C)oc3cc2Br)cc1,1
9,CCOC(=O)c1sc(NC(=O)c2ccc(OC)cc2)c(C(=O)OCC)c1C,1.02
10,COc1cc(/C=C2/SC(=S)NC2=O)ccc1OCCOCCOc1ccc(C)cc1,0.925
11,Cc1cccc(NS(=O)(=O)c2ccc([N+](=O)[O-])cc2)n1,0.931
12,CCOc1cccc2c1NC(C)(C)c1sn(-c3ccccc3)c(=S)c1-2,0.947
13,O=C1OC(c2ccc(F)cc2)=N/C1=C\c1ccc2c(c1)OCO2,1.09
14,CCOc1ccc(C(=O)Nc2ccncc2)cc1,0.969
15,O=C(/C=C/c1ccc(F)cc1)Nc1cccc(Cl)c1Cl,1.01
16,COc1cccc(C2C(C(=O)Nc3ccccc3)=C(C)N=c3s/c(=C\c4c[nH]c5ccccc45)c(=O)n32)c1 (stereo not given),1.04
17,CN1CCN(C(=O)c2cc3nc(-c4cccs4)cc(C(F)(F)F)n3n2)CC1,0.935
18,O=C(c1ccc(Cl)cc1)N1N=C(c2ccc(F)cc2)CC1(O)C(F)(F)F (stereo not given),0.933
19,Cc1c(N2C(=O)S/C(=C\c3ccc(N(C)C)cc3)C2=O)c(=O)n(-c2ccccc2)n1C,1.02
20,CCC1=NN(C(=O)c2cccc(Br)c2)C(O)(c2ccc(C)cc2)C1 (stereo not given),0.942
21,CC(=O)Nc1ccc(N2C(=O)C3C4CC(=O)C(c5ccccc54)C3C2=O)cc1 (stereo not given),0.654 (active)
22,O=C1/C(=C\c2cn(Cc3ccccc3F)c3ccccc23)SC(=S)N1c1ccc([N+](=O)[O-])cc1,0.998
23,O=C(Nc1c(F)cc(F)cc1Br)c1cc2n(n1)C(C(F)(F)F)CC(c1ccc(Cl)cc1)N2 (stereo not given),1.04
24,Cc1cc(C)c(NC(=O)C(=O)NCC(C)O)c(C)c1 (stereo not given),1.01

row,Structure (SMILES),fluorescence interference ratio
1,CCOc1ccc(C(=O)Nc2cc3nn(-c4ccc(C)cc4)nc3cc2C)cc1[N+](=O)[O-],1.04
2,Cc1cccc(N2C(=O)S/C(=C/c3ccc(N(C)C)cc3)C2=O)c1,0.733 (active)
3,Cc1cccc(OCC(=O)Nc2ccc(Cl)c(C(F)(F)F)c2)c1,1.07
4,CCN(CC)c1ccc(/C=C2\C(=O)NC(=O)N(c3ccc(OC)cc3)C2=O)c(OC)c1,1.26 (active)
5,O=[N+]([O-])c1ccc(N2CCN(CCO)CC2)cc1NC(c1ccccc1)c1ccccc1,0.793 (active)
6,O=C(CSc1ccc(Cl)cc1Cl)Nc1cccc([N+](=O)[O-])c1,0.897
7,CCc1ccc2oc(-c3ccc(NC(=O)c4ccccc4[N+](=O)[O-])cc3)nc2c1,0.659 (active)
8,Cc1cc(C)cc(N2C(=O)NC(=O)/C(=C\c3ccc(F)cc3)C2=O)c1,1.02
9,C=CC[n+]1c(-c2ccc(OC)cc2)csc1Nc1cccc(C)c1C,1.2 (active)
10,Cc1ccc(C(=O)Nc2ccc(Cl)cn2)cc1[N+](=O)[O-],1.02
11,CC1(C(=O)Nc2ccccc2Cl)CC2c3ccccc3C1c1ccccc12 (stereo not given),0.972
12,CC(C)(C)c1ccccc1OCC(O)CN1CCCC1 (stereo not given),1.05
13,CCOC(=O)c1c(-c2ccc(C)cc2C)csc1NC(=S)NC(=O)c1ccccc1,1.21 (active)
14,COc1ccc(N(CC(=O)NCc2ccncc2)S(=O)(=O)c2ccc(C)cc2)cc1,0.919
15,Cc1cccc(CN2CCN(S(C)(=O)=O)CC2)c1,0.788 (active)
16,C=CCN1C(=O)/C(=C\c2cc(Cl)c(O)c(Cl)c2)SC1=S,0.772 (active)
17,CCOc1ccc(-n2c(O)c(C=C3C=CC=N3)c(=O)[nH]c2=O)cc1,0.942
18,O=C(NC(=S)Nc1ccc2oc(-c3cccnc3)nc2c1)c1ccc(Cl)cc1,0.998
19,COc1cc(/C=C2/C(=O)NC(=O)N(c3ccc(C)cc3)C2=O)ccc1OCCOc1ccc([N+](=O)[O-])cc1,0.823
20,Cc1cc(C(=O)N2CCN(c3cccc(Cl)c3)CC2)ccc1[N+](=O)[O-],0.957
21,COC(=O)C1=C(O)/C(=C\c2ccccc2C(F)(F)F)N=C1C,0.891
22,COc1ccc(C2=CC=C(c3ccc(OC)cc3)C2)cc1,0.865
23,NCCCCNc1ccc([N+](=O)[O-])cc1,0.959
